# Results reported in PubChem BioAssay AID651995 (Sanford-Burnham Center for Chemical Genomics, 2013).
# Out of some 2,500 compounds screened, about 480 (19%) were called active.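 The calls were made as follows: active = mean inhibition above about 25% (limit read from the data); inactive = the rest.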 Only a sample is shown.
# Assay: Wnt3a reporter signal inhibition, confirmation, counter-screen for Gli-SUFU antagonist project, Wnt-LIGHT cells, luminescence, single concentration (AID 651995)
# Details: Wnt3a-driven luciferase reporter, at 6.25 µM, active compounds read high
row,Structure (SMILES),inhibition
1,CCc1ccc(C2C(C#N)=C(N)N(N3CCOCC3)C3=C2C(=O)CC(C)(C)C3)s1 (centres undefined),-28.8% (inactive)
2,CC(=O)c1c(C)[nH]c(C(=O)OCC(=O)Nc2sc3c(c2C#N)CCCC3)c1C,-44.3% (inactive)
3,COc1ccccc1/C=C/CN1CCC(CO)(Cc2ccccc2)CC1,3.26% (inactive)
4,COc1ccc(Cc2nnc(N/N=C/c3ccccc3O)[nH]c2=O)cc1OC,59.9% (active)
5,CCn1c(SCc2ccccc2)nc2cc(OC)c(OC)cc2c1=O,-22.5% (inactive)
6,COc1ccccc1CNC(=O)C1CCN(c2nc3ccccc3o2)CC1,-23.3% (inactive)
7,Cc1nonc1C1CCCN1C(=O)c1cc(COc2cccc(C(F)(F)F)c2)on1 (centres undefined),-42% (inactive)
8,O=C(CN1C(=O)c2ccccc2S1(=O)=O)N1CCc2ccccc21,72.4% (active)
9,CCOc1ccc(-n2c(O)c(/C=N/Nc3nc(C)cc(C)n3)c3ccccc3c2=O)cc1,16.1% (inactive)
10,CC(=O)Nc1cccc(OCC(=O)/C=C2\N(C)c3ccccc3C2(C)C)c1,-13.7% (inactive)
11,CCOC(=O)c1ccc(NC(=O)Cn2cnc3cc(C)c(C)cc32)cc1,-27.9% (inactive)
12,C=CCNC(=S)/N=c1/ccccn1Cc1ccccc1,-4.94% (inactive)
13,COc1ccc(NS(=O)(=O)c2ccc(NC(C)=O)cc2)cc1OC,13.2% (inactive)
14,O=C(c1cc(Cl)cc(Cl)c1)N1CCC(=O)N(C(COCc2ccccc2)Cc2ccccc2)CC1 (centres undefined),-8.85% (inactive)
15,Cc1ccc(S(=O)(=O)NC(C)C(=O)Nc2ccccc2C(=O)N2CCCC2)cc1 (centres undefined),-22.3% (inactive)
16,Cc1ccc(NC(=O)CN(C)CC(=O)Nc2cccc(F)c2)cc1[N+](=O)[O-],36.3% (active)
17,O=C1/C(=C/c2ccc(F)cc2)SC(=S)N1NS(=O)(=O)c1ccccc1,12.4% (inactive)
18,COc1ccccc1CCNC(=O)C(=O)NCCC1CCCCN1S(=O)(=O)c1cccs1 (centres undefined),-17.3% (inactive)
19,CCOC(=O)c1cnc(Nc2nc3ccccc3o2)nc1CSC(=S)N1CCCCC1,-97.9% (inactive)
20,Cc1ccc(S(=O)(=O)N2C[C@@H]3CCCC[C@@H]3[C@@H](C)[C@H]2c2cn(Cc3ccccc3)c3ccc(F)cc23)cc1,30.5% (active)
21,CCNC(=S)N(CCN(CC)CC)Cc1cc2cc3c(cc2[nH]c1=O)OCO3,-0.1% (inactive)
22,C=CCC1(CC=C)CCCN1C(=O)c1cc(COc2ccc(-n3cncn3)cc2)on1,-17% (inactive)

row,Structure (SMILES),inhibition
1,N#Cc1ccc(C(=O)Nc2nc(-c3cccs3)c(C(=O)C(F)(F)F)s2)cc1,65.1% (active)
2,CC(C)(C)c1ccc(Oc2ccc(N)cc2)cc1,106% (active)
3,CCc1c(C)[nH]c(=S)c(C#N)c1C,-19.5% (inactive)
4,CCC1CCCCN1CCCNC(=O)Cn1nc(-c2ccccc2)ccc1=O (centres undefined),12.7% (inactive)
5,Cc1ccc(Nc2nc(N3CCOCC3)nc(N3CCOCC3)n2)cc1Cl,-104% (inactive)
6,CC(C)Oc1ccc(/C=N/NC(=O)c2nnn(-c3nonc3N)c2CN(C)C2CCCCC2)cc1,-59.5% (inactive)
7,CCN(CC(=O)Nc1cc(Cl)ccc1C)C(=O)CSCc1ccc(C)cc1,-8.43% (inactive)
8,CCOc1ccc(-n2c(O)c(/C=N/c3ccnn3Cc3ccncc3)c3ccccc3c2=O)cc1,-8.8% (inactive)
9,O=C1C=C(c2ccnc3cc(Cl)ccc23)C[C@@H](c2ccc3c(c2)OCO3)C1,27.6% (active)
10,CCN(CC)S(=O)(=O)c1ccc(Cl)c(C(=O)NC(C)C(c2cccs2)N2CCCC2)c1 (centres undefined),-35.1% (inactive)
11,Cc1ccccc1C(=O)NC(=S)Nc1ccc(N2CCN(C(=O)c3ccccc3)CC2)cc1,41.2% (active)
12,C=CCOc1nc2c(c(=O)n(C)c(=O)n2C)n1Cc1ccc(Cl)cc1Cl,-18% (inactive)
13,COCCn1c(CN2CCC(Cc3ccccc3)CC2)nc2c1c(=O)n(C)c(=O)n2C,16.5% (inactive)
14,Cc1cc([N+](=O)[O-])c(-c2ccc(/C=N/n3cnnc3)o2)cc1Cl,-8.22% (inactive)
15,Cc1cc(C)c(SCCc2ccncc2)c(C)c1,32% (active)
16,CC(C)(CNC(=O)c1ccc(Cl)c(S(=O)(=O)N2CCc3ccccc3C2)c1)N1CCOCC1,-21.4% (inactive)
17,O=C(Nc1cc2c3c(c1)C1CCCC1CN3CC1CCCC21)c1ccc([N+](=O)[O-])cc1 (centres undefined),-20.4% (inactive)
18,Cc1c(Cl)c([N+](=O)[O-])nn1Cc1ccc(C(=O)N/N=C\c2cc(Cl)ccc2O)o1,61.7% (active)
19,CCc1c(C)nc2cc(C)[nH]n2c1=O,-9.69% (inactive)
20,Cc1ccc(C(=O)C[n+]2cc(-c3ccccc3)n3c2CCCCC3)cc1,-0.91% (inactive)
21,Cc1ccc(-c2nc(CSCC(=O)NC3CCN(Cc4ccccc4)CC3)c(C)o2)cc1,-19.9% (inactive)
22,Cc1cc(C(=O)CSc2nc(N)cc(=O)[nH]2)c(C)n1-c1cccc(F)c1,-15.5% (inactive)
